Consider 40 compounds from the supplement of paper PMC4206461.

The structures appear in SMILES notation.

This assay concerns Pseudomonas aeruginosa PA14 dppBCDF deletion mutant. Briefly: respiration area under curve with compound as sole nitrogen source, 24 h (OmniLog AUC (arbitrary units)); higher = more respiration / better utilisation as nitrogen source, active = 2000 or more; extreme values may be limits of the assay. On the procedure:
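Biolog Phenotype MicroArray plates PM6-PM8: each di/tripeptide is the sole nitrogen source. Tetrazolium reduction was read in the OmniLog every 15 min for 24 h at 37°C and summarised as area under the respiration curve (arbitrary units). Values below 2000 count as no respiration. Strain is the dipeptide ABC transporter deletion mutant.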
Take `N[C@@H](Cc1ccccc1)C(=O)N1CCC[C@H]1C(=O)O` (plate: PM7): the “respiration area under curve” value was 1.5 (inactive).
The value for `NC(=O)C[C@H](N)C(=O)N[C@@H](CCC(=O)O)C(=O)O` (plate: PM6) was 1590 (inactive).
For `C[C@H](NC(=O)CNC(=O)CN)C(=O)O` (plate: PM8), the “respiration area under curve” value was 102 (inactive).
Consider `CSCC[C@H](NC(=O)[C@@H](N)CCCN=C(N)N)C(=O)O` (plate: PM6), for which the “respiration area under curve” value was 9400 (active).
In the case of `C[C@H](N)C(=O)N[C@@H](CC(=O)O)C(=O)O` (plate: PM8), the “respiration area under curve” value is 2510 (active).
For `N[C@@H](Cc1c[nH]c2ccccc12)C(=O)N[C@@H](Cc1ccc(O)cc1)C(=O)O` (plate: PM7), the “respiration area under curve” value is 236 (inactive).
In the case of `CC[C@H](C)[C@H](N)C(=O)N1CCC[C@H]1C(=O)O` (plate: PM6), the “respiration area under curve” value is 0 (inactive).
The value for `NCC(=O)N[C@@H](Cc1c[nH]c2ccccc12)C(=O)O` (plate: PM6) was 0 (inactive); that for `NC(N)=NCCC[C@H](N)C(=O)N[C@@H](CC(=O)O)C(=O)O` (plate: PM6) was 7880 (active); that for `C[C@H](NC(=O)CCN)C(=O)O` (plate: PM8) was 0 (inactive).
Turning to `NCC(=O)N[C@@H](CCCN=C(N)N)C(=O)O` (plate: PM6), the “respiration area under curve” value is 7970 (active).
The value for `NCC(=O)N[C@@H](Cc1ccccc1)C(=O)N[C@@H](Cc1ccccc1)C(=O)O` (plate: PM8) was 1840 (inactive); that for `CC(C)C(NC(=O)C1CCCN1)C(=O)O` (stereo not given) (plate: PM8) was 134 (inactive).
In the case of `C[C@H](NC(=O)[C@@H](N)CCC(=O)O)C(=O)O` (plate: PM8), the “respiration area under curve” value was 51.5 (inactive).
As for `NCC(=O)NCC(=O)NCC(=O)O` (plate: PM8), the figure is 5.75 (inactive); as for `N[C@@H](Cc1c[nH]c2ccccc12)C(=O)NCC(=O)O` (plate: PM7), 6.75 (inactive); as for `CSCC[C@H](N)C(=O)N[C@@H](Cc1ccccc1)C(=O)O` (plate: PM7), 85 (inactive).
Turning to `CC(C)C[C@@H](N)C(=O)N[C@@H](Cc1ccc(O)cc1)C(=O)O` (plate: PM8), the “respiration area under curve” value was 0 (inactive).
For the compound `C[C@H](NC(=O)[C@@H](N)[C@@H](C)O)C(=O)O` (plate: PM7), the “respiration area under curve” value is 3130 (active).
As for `CC[C@H](C)[C@H](NC(=O)[C@H](C)N)C(=O)O` (plate: PM8), the “respiration area under curve” value was 1150 (inactive).
As for `N[C@@H](Cc1ccccc1)C(=O)N[C@@H](Cc1ccccc1)C(=O)O` (plate: PM7), the figure is 2740 (active).
In the case of `O=C(O)CNC(=O)[C@@H]1CCCN1` (plate: PM7), the “respiration area under curve” value was 217 (inactive).
For the compound `C[C@H](N)C(=O)N[C@@H](CCCN=C(N)N)C(=O)O` (plate: PM6), the “respiration area under curve” value is 9770 (active).
As for `C[C@H](N)C(=O)N[C@@H](C)C(=O)N[C@@H](C)C(=O)O` (plate: PM8), the figure is 6480 (active); as for `N[C@@H](CO)C(=O)N1CCC[C@H]1C(=O)O` (plate: PM7), 0 (inactive).
The value for `O=C(O)[C@H](Cc1ccccc1)NC(=O)[C@@H]1CCCN1` (plate: PM7) was 3470 (active); that for `C[C@H](N)C(=O)NCC(=O)O` (plate: PM6) was 3630 (active).
Regarding `N[C@@H](CC(=O)O)C(=O)N[C@@H](CC(=O)O)C(=O)O` (plate: PM6), the “respiration area under curve” value was 12.5 (inactive).
Take `C[C@H](NC(=O)[C@@H](N)CO)C(=O)O` (plate: PM7): the “respiration area under curve” value is 2670 (active).
As for `C[C@H](N)C(=O)N[C@@H](Cc1ccc(O)cc1)C(=O)O` (plate: PM6), the figure is 4510 (active); as for `CC(C)[C@H](N)C(=O)N[C@@H](C)C(=O)O` (plate: PM8), 207 (inactive); as for `NC(Cc1c[nH]c2ccccc12)C(=O)NC(Cc1ccccc1)C(=O)O` (stereo not given) (plate: PM7), 14.8 (inactive).
As for `NCC(=O)N[C@@H](Cc1ccccc1)C(=O)O` (plate: PM6), the figure is 350 (inactive); as for `CSCC[C@H](NC(=O)[C@@H](N)CO)C(=O)O` (plate: PM7), 88.8 (inactive).
Turning to `CC(C)C[C@H](NC(=O)[C@@H](C)N)C(=O)O` (plate: PM8), the “respiration area under curve” value is 0 (inactive).
The value for `CC[C@H](C)[C@H](N)C(=O)N[C@@H](CC(C)C)C(=O)O` (plate: PM8) was 924 (inactive); that for `CC(C)C[C@H](N)C(=O)N1CCC[C@H]1C(=O)O` (plate: PM8) was 0 (inactive).
Regarding `CC[C@H](C)[C@H](NC(=O)[C@@H](N)Cc1ccc(O)cc1)C(=O)O` (plate: PM8), the “respiration area under curve” value is 5950 (active).
The value for `C[C@H](O)[C@@H](NC(=O)CN)C(=O)O` (plate: PM8) was 0 (inactive); that for `C[C@@H](N)C(=O)NCC(=O)O` (plate: PM8) was 0 (inactive).
